From PubChem BioAssay come the findings set out here.

Test [1] can be described thus: rapamycin-like changes in RPL19A-GFP expression – cell-based, S. cerevisiae, multiplex flow cytometry, primary screen (AID 1862; in the data active = percent of DMSO control GFP below about 86%;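 also: lower values mimic rapamycin by blocking the RPL19A rise seen in DMSO cells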). The conditions noted are these: S. cerevisiae RPL19A-GFP strain, flow cytometry fluorescence, 3 h; at 10 µM; stronger effect = lower value. (In general: In flow cytometry, cells or beads pass a laser one at a time.)
Test [2] can be described thus: TOR pathway GLN3 branch reporter MEP2-GFP changes – S. cerevisiae, multiplex flow cytometry, primary screen (AID 1867;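 active = GFP response, as percent of the DMSO control, above the screen-wide mean plus 3 SD, about 139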;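 also: median GFP channel fluorescence of barcode-gated MEP2-GFP cells measured by flow cytometry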). The following applies: S. cerevisiae MEP2-GFP strain, 3 h, at 10 µM, stronger effect = higher value, 100% means same as DMSO wells.
Test [3] is described as follows: TOR pathway RTG branch CIT2 reporter changes – S. cerevisiae, GFP fusion, multiplex flow cytometry, primary screen (AID 1870;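 active = percent response above a set limit, the screen-wide mean plus 3 SD, cut at about 130% in these data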;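 also: barcoded CIT2-GFP strain pooled with four other GFP strains with rapamycin as positive control; median GFP fluorescence per well over plate mean of DMSO wells so 100% = DMSO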). The conditions noted are these: S. cerevisiae CIT2-GFP expression, 3 h, at 10 µM, stronger effect = higher value.
A short description of test [4]: TOR pathway LAP4-GFP level changes – S. cerevisiae, multiplex flow cytometry, primary screen (AID 1873;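 active = GFP signal, as percent of the solvent control, above the screen mean plus 3 SD, about 149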). The following applies: S. cerevisiae LAP4-GFP expression, 3 h, at 10 µM, stronger effect = higher value.
Test [5] is described as follows: yeast AGP1-GFP level changes, GLN3 branch – cell-based, multiplex flow cytometry, S. cerevisiae, primary screen (AID 1887;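 active = GFP signal above the screen-wide mean plus 3 SD, that is over about 124.5% of the solvent control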;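 also: AGP1-GFP fusion strain of S. cerevisiae within a five-strain barcoded multiplex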). The conditions noted are these: 3 h, at 10 µM, stronger effect = higher value.
A short description of test [6]: reduced mouse 2C T cell binding to pMHC/ICAM-1 vesicles – MLPCN validation set, flow cytometry, LFA-1/ICAM-1 modulator project, pilot screen (AID 2523;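 active = response below a set limit, under 55% cells CD8-positive and vesicle-bound, and CD8 cells' 90th-percentile brightness under 279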;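 as to vesicle binding response: mean PE anti-B7-1 fluorescence of CD8+ cells relative to row control; 100% = QL9-loaded vesicles with DMSO vehicle in the same plate row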). The following applies: 2C mouse CD8+ T cells, at 7 µM, stronger effect = lower value; double positive events: measured here: CD8+/vesicle+ event percentage.
Test [7] addresses Integrin beta-1 (Homo sapiens) + Integrin alpha-4 (Homo sapiens) (UniProt P13612+P05556). The experiment in a line: alpha4beta1 integrin LIBS antibody binding reduction – U937 cells, HUTS-21 mAb, flow cytometry, validation set, VLA-4 allosteric modulator project, pilot screen (AID 2674;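 active = inhibition above 50%, about 3 SD of the validation set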;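 also: antibody binding induced by the VLA-4 ligand LDV present at three times its Kd; 0% = LDV ligand with antibody and no compound and 100% = antibody without LDV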). The conditions noted are these: HUTS-21 LIBS mAb binding, at 6.7 µM, stronger effect = higher value, binding induced by LDV ligand.

Test [8] deals with Beta-adrenergic receptor kinase 1 (Homo sapiens) (UniProt P25098). Briefly: GRK2 binders displacing RNA aptamer, biochemical, validation, human GRK2, bead flow cytometry (AID 488806;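 active = aptamer binding inhibition above 30%, about 3 SD of noise from non-fluorescent compounds; inactive = inhibition at or below 30%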). The following applies: bead-bound GRK2, FAM-aptamer displacement, at 10 µM, stronger effect = higher value.
Test [9] has as its target Beta-2 adrenergic receptor (Homo sapiens) (UniProt P07550). The experiment in a line: agonist-induced loss of surface beta2AR – cell-based, FAP fluorogen, flow cytometry, validation set, pilot screen (AID 504459;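 active = percent response above 42, roughly 3 SD of non-fluorescent test compounds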;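 also: agonist-driven loss of surface beta2AR via internalization measured by FAP dye flow cytometry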). The following applies: Am2.2-beta2AR cells, at 10 µM, stronger effect = higher value.
Test [10] concerns the target AP-2 complex subunit beta (Homo sapiens) (UniProt P63010). Briefly: beta-arrestin/AP2 interaction blockers – biochemical, validation set, GST-AP2 beads, flow cytometry, pilot screen (AID 504541;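 active = inhibition above 54%, about 3 SD of non-fluorescent compounds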;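 also: AP2 carries R879A mutation and is captured from E. coli lysate; bead-bound FITC arrestin peptide fluorescence measuring arrestin peptide binding to AP2; 0% = DMSO wells and 100% = excess unlabeled arrestin peptide control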). The conditions noted are these: FITC arrestin peptide, at 10 µM, stronger effect = higher value, AP2 beta2 appendage fragment, R879A mutant.
Test [11] in a line: cytosolic pH regulators acting via V-ATPase – S. cerevisiae, pHLuorin, HTS validation (AID 504600; in the data active = response above about 15%;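 also: plate controls were DMSO for no effect and reference compound for full effect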). The conditions noted are these: V-ATPase proton transport, at 10 µM, stronger effect = higher value.
For test [12], the system named is anti-desmoglein-3 scFv antibody binding to human DSG3. The experiment in a line: blockers of pathogenic pemphigus antibody–desmoglein-3 binding – biochemical, validation compound set, bead-based, flow cytometry, pilot screen (AID 588368;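 active = binding below the plate cutoff, the plate median minus 3 SD, with a reading above zero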;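 also: signal is the median channel fluorescence of bead-bound GFP antibody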). The conditions noted are these: Protein G beads, DSG3-Fc, scFv-GFP binding, at 10 µM, stronger effect = lower value.
The nature of test [13]: Nile Red efflux blockade in pump-expressing yeast – validation compound set, multiplex, phenotypic, pilot screen (AID 588506;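 active = efflux inhibition above 0.42, the validation set average plus 4 SD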;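 also: Nile Red retained in cells so higher fluorescence means more efflux inhibition; 0 = negative control wells and 1 = enniatin B 25 µM full block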). The conditions noted are these: S. cerevisiae pump-expressing triplex, Nile Red efflux flow cytometry; at 10 µM; stronger effect = higher value; the pumps come from Candida albicans.
Test [14] has as its target ATP-binding cassette sub-family B member 6 (Homo sapiens) (UniProt Q9NP58). Briefly: blockers of ABCB6-driven porphyrin uptake – K562-ABCB6 cells, flow cytometry, validation set, pilot screen (AID 588550).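 Also: 0% = DMSO wells and 100% = benzethonium chloride 70 µM positive control.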 The conditions noted are these: K562-ABCB6 porphyrin accumulation, 1 h, at 10 µM, stronger effect = higher value.
Test [15] can be described thus: AML differentiation inducers, ER-HoxA9 marrow cells – cell-based, GFP/MAC1 double positive, flow cytometry, validation set, primary screen (AID 588685;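 active = differentiation response of at least 50%, scaled between solvent and reference control, from cells with both markers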;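 also: compound exposure lasts four days before antibody staining and flow analysis; 0% = DMSO wells and 100% = 5 µM fulvestrant positive control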). The following applies: stronger effect = higher value, normalized: vehicle 0, fulvestrant 100.
Test [16] is described as follows: calorie-restriction mimetic ROS inhibitors, yeast – validation compound set, pilot screen (AID 2706;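 active = superoxide response below 65% of plate, a cut near 3 SD across the whole screen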;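 also: yeast exposed to compound for one week at 30 degrees C before staining; 100% = mean of all compound wells on the same plate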). The conditions noted are these: S. cerevisiae aging, superoxide DHE fluorescence; at 10 µM, stronger effect = lower value.

Structures are written as SMILES. Results filed as inconclusive are left out. Calls of active or inactive are those of the source.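 The calls were made as follows, unless noted: active = inhibition above the screen-wide mean plus 3 SD, about 51%; inactive = the rest.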

Integrin beta-1 (Homo sapiens) + Integrin alpha-4 (Homo sapiens), sequence (P05556 whole entry, looked up): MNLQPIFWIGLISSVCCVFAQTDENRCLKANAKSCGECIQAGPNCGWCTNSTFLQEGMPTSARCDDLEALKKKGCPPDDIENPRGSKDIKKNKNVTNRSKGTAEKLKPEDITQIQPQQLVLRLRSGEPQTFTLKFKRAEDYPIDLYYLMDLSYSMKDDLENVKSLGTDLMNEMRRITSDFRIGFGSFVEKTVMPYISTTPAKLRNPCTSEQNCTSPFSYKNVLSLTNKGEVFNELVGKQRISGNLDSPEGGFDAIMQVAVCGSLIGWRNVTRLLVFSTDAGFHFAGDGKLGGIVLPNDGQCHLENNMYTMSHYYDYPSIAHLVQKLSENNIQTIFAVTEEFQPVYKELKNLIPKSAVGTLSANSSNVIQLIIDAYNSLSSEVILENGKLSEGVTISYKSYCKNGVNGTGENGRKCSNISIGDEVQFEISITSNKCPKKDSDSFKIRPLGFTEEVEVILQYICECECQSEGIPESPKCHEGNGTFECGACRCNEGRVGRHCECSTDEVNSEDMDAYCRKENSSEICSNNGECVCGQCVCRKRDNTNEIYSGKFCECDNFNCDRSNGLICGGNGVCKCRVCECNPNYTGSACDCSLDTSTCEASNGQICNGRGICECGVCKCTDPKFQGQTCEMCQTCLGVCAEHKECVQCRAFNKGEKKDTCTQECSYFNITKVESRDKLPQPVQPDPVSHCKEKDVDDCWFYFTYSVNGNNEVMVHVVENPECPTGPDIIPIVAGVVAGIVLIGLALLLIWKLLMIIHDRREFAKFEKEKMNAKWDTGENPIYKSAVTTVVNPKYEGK
Integrin beta-1 (Homo sapiens) + Integrin alpha-4 (Homo sapiens), sequence (P13612 whole entry, looked up): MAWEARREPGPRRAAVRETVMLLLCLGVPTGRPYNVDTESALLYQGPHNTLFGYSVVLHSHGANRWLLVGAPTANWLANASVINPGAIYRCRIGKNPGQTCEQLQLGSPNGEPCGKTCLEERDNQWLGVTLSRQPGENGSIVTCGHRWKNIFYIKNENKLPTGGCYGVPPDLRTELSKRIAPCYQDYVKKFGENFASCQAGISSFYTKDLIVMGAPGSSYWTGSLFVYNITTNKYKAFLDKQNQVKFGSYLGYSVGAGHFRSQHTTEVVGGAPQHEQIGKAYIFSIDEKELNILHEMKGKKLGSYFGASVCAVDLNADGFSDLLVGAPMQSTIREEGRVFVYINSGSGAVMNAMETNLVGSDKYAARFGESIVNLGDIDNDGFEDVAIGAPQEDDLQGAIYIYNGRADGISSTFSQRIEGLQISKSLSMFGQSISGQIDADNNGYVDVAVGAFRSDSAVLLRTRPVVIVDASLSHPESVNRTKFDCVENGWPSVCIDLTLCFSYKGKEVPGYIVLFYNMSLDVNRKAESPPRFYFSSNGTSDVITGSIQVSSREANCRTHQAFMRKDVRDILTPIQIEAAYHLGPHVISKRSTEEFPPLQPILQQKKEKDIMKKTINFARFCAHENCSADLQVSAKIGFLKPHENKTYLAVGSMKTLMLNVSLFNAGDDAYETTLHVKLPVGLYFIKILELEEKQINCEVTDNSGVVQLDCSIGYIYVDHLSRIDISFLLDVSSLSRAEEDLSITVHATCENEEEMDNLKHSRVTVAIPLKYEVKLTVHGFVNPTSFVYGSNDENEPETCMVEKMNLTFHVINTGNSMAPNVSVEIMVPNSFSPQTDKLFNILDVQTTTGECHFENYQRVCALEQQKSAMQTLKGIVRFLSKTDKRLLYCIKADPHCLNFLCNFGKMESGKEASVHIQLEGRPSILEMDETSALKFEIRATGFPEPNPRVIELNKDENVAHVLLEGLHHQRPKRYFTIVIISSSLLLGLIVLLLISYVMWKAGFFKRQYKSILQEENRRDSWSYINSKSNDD
Beta-adrenergic receptor kinase 1 (Homo sapiens), sequence (P25098 whole entry, looked up): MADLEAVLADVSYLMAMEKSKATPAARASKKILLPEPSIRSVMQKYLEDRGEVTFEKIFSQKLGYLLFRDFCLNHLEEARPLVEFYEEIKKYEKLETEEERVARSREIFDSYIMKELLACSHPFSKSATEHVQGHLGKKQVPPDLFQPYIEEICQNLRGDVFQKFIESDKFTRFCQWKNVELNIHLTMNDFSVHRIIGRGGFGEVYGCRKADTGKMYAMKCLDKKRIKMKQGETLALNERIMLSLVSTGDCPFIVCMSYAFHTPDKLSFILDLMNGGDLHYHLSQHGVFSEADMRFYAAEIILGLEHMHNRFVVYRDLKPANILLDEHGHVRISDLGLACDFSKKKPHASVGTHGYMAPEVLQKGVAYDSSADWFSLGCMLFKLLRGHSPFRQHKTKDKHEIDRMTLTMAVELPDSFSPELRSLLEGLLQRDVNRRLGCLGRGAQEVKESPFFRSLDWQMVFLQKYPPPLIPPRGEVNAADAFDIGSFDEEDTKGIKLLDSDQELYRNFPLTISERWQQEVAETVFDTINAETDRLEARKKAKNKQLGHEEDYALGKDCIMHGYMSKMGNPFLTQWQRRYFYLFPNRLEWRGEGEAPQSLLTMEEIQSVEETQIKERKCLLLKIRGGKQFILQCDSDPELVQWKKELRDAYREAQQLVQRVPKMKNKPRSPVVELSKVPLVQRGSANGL
AP-2 complex subunit beta (Homo sapiens), sequence (P63010 whole entry, looked up, the tested form may be a part, one chain of several): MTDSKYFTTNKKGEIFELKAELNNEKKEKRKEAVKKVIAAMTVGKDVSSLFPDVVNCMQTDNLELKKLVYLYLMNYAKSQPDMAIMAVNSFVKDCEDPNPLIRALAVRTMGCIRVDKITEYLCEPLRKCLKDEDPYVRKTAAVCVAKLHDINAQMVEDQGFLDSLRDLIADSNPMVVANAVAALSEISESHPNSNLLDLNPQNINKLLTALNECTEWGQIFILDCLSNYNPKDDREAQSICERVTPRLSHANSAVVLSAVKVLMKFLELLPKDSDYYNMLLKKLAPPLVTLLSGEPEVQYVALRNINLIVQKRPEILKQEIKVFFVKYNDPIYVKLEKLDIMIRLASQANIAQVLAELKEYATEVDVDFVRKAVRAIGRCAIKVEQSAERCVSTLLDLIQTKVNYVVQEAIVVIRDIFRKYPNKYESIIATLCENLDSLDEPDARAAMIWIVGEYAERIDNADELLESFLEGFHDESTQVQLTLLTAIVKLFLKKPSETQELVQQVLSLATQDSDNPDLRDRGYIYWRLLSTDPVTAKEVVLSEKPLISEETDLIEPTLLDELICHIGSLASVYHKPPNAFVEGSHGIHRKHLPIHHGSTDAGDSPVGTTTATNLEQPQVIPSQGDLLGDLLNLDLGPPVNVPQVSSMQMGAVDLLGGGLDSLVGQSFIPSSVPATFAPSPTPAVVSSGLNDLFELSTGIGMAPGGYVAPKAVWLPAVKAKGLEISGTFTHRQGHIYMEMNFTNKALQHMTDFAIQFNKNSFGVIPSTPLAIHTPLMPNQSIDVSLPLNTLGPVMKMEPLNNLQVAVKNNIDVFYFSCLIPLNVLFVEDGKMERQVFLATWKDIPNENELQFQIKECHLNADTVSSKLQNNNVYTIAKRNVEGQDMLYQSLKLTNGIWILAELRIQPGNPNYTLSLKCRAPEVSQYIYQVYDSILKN
ATP-binding cassette sub-family B member 6 (Homo sapiens), sequence (Q9NP58 whole entry, looked up): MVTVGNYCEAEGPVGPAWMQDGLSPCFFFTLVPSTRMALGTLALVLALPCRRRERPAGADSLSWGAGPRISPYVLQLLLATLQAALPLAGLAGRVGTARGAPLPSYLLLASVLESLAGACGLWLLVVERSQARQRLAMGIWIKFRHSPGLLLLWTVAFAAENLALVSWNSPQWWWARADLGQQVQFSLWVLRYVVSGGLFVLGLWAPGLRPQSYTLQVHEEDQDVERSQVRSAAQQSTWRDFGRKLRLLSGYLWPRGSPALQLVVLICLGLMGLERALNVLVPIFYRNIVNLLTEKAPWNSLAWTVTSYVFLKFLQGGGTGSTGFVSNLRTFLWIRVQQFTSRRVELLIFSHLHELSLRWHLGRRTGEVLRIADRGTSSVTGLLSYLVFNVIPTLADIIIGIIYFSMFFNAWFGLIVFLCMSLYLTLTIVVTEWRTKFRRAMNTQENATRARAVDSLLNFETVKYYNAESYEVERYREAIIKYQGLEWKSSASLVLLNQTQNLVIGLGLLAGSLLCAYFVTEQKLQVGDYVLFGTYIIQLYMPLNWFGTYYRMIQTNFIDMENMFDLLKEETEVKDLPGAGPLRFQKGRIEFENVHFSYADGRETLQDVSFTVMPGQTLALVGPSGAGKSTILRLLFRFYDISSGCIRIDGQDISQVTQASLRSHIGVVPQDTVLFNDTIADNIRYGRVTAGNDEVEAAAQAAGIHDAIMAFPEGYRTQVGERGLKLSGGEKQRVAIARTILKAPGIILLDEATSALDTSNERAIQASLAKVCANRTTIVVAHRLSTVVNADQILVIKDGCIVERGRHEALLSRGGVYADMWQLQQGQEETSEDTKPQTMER
Beta-2 adrenergic receptor (Homo sapiens), sequence (P07550 whole entry, looked up): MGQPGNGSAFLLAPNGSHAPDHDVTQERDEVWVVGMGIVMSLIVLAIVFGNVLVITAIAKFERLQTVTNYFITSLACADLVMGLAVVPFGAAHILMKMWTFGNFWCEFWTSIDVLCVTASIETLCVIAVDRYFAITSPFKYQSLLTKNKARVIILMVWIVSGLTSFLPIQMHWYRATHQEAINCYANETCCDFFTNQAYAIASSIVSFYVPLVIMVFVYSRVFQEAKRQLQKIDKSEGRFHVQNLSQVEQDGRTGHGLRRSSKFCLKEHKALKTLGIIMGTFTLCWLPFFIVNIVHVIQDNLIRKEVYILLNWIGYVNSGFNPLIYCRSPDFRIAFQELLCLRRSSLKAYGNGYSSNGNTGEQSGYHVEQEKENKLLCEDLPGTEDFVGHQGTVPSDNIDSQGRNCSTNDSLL

A word on the inhibition: it is the change of the read-out against control, counted positive when it falls. Turning to `CC(=O)Nc1nc(CCC(C)C)cc2c1c(=O)oc1ccccc12`, the percent of DMSO control GFP in test [1] was 102% (inactive). Further, the GFP response vs DMSO was 98.3% (inactive) in test [2] and 96% (inactive) in test [4]. For the same compound, the percent response of DMSO control in test [3] is 100% (inactive). Moreover, the GFP response, % of DMSO in test [5] is 88.6% (inactive). The double positive events in test [6] came out at 60.5%. For the same compound, in [6], the vesicle binding response is 77.6% (inactive). Further, the values for the inhibition in [7], in test [10] and in [14] were 1.62% (inactive), 2.41% (inactive) and -8% (inactive), respectively. Further, the aptamer binding inhibition in [8] was 0% (inactive). In addition, the response in test [9] is -19.1% (inactive); in test [11], 0.7% (inactive). Moreover, the binding (% of control) in test [12] is 75.5% (inactive). The efflux inhibition (fraction of control) in [13] was 0.39 (inactive). For the same compound, in test [15], the differentiation response was 16.9% (inactive).

Turning to `CCCCNc1cc(C(=O)O)cc(S(N)(=O)=O)c1Oc1ccccc1`, the percent of DMSO control GFP in [1] was 102% (inactive). The GFP response vs DMSO is 103% (inactive) in test [2] and 89.3% (inactive) in [4]. Also, the percent response of DMSO control in [3] was 97.9% (inactive). Besides, the GFP response, % of DMSO in test [5] was 102% (inactive). In test [6], this compound showed a double positive events of 52.3%. Moreover, the vesicle binding response in test [6] is 179% (inactive). In addition, the figures for the inhibition in [7], in [10] and in test [14] were 16.6% (inactive), 1.29% (inactive) and 11% (inactive), respectively. Further, in test [16], the superoxide response (% of plate) was 96.1% (inactive). In addition, the aptamer binding inhibition in [8] is 6% (inactive). Further, the response in test [11] is 10.1% (inactive). In test [12], the binding (% of control) was 99.5% (inactive). For the same compound, the efflux inhibition (fraction of control) in test [13] was 0.06 (inactive). Moreover, the differentiation response in test [15] was -9.89% (inactive).

On to `CCOC(=O)c1cccc(C(=O)OCC)n1`, for which, in test [1], the percent of DMSO control GFP is 102% (inactive). Moreover, the GFP response vs DMSO in test [2] was 98.3% (inactive); in test [4], 84.1% (inactive). In [3], the percent response of DMSO control is 100% (inactive). In addition, the GFP response, % of DMSO in [5] was 95.7% (inactive). In [6], this compound displayed a double positive events of 62.1%. The vesicle binding response in [6] is 28.3% (inactive). Besides, the inhibition in test [7] is -2.53% (inactive); in test [10] it was 5.21% (inactive); in test [14] it was 5% (inactive). For the same compound, the aptamer binding inhibition in test [8] is 0% (inactive). Moreover, the results for the response in test [9] and in test [11] were -0.16% (inactive) and -1.45% (inactive), respectively. Moreover, the binding (% of control) in [12] was 103% (inactive). Besides, the efflux inhibition (fraction of control) in test [13] was 0.68 (active). Further, in test [15], the differentiation response was 29.6% (inactive).

`O=C(c1ccc(O)cc1)c1ccc(O)cc1O`: the percent of DMSO control GFP in [1] is 101% (inactive). In addition, the GFP response vs DMSO in test [2] was 108% (inactive); in test [4], 101% (inactive). For the same compound, the percent response of DMSO control in test [3] is 104% (inactive). The GFP response, % of DMSO in test [5] was 99.1% (inactive). The compound further gave a double positive events in [6] of 59.2%. Moreover, in [6], the vesicle binding response is 122% (inactive). Further, the inhibition is 4.42% (inactive) in test [7], 45.5% (inactive) in test [10] and 6% (inactive) in test [14]. The superoxide response (% of plate) in test [16] is 95.7% (inactive). The aptamer binding inhibition in test [8] was 3% (inactive). In addition, the response in [11] was -7.71% (inactive). Moreover, the binding (% of control) in test [12] was 96.9% (inactive). Besides, the efflux inhibition (fraction of control) in [13] was 0.06 (inactive). For the same compound, the differentiation response in test [15] is 49.9% (active).

Turning to `CCn1cc(C(=O)O)c(=O)c2cnc(N3CCNCC3)nc21`, the percent of DMSO control GFP in test [1] was 99.1% (inactive). Also, the GFP response vs DMSO in test [2] is 99.9% (inactive); in [4], 91.3% (inactive). In addition, in [3], the percent response of DMSO control was 104% (inactive). Besides, in [5], the GFP response, % of DMSO is 99.7% (inactive). In test [6], this compound registered a double positive events of 61%. The vesicle binding response in [6] is 164% (inactive). Besides, the inhibition is 7.22% (inactive) in [7], 32.7% (inactive) in [10] and 6% (inactive) in [14]. The superoxide response (% of plate) in test [16] is 85.2% (inactive). Moreover, the aptamer binding inhibition in test [8] was 0% (inactive). The response in test [11] was -7.56% (inactive). For the same compound, the binding (% of control) in [12] is 99% (inactive). In [13], the efflux inhibition (fraction of control) was -0.31 (inactive). Further, the differentiation response in test [15] is -19.6% (inactive).
